TDP1 cell noCPT – qHTS for Inhibitors of human tyrosyl-DNA phosphodiesterase 1 (TDP1): qHTS in cells in absence of CPT. DT40 Tdp1-/- hTDP1 cells, no CPT, ATP luminescence, 48 h. Potency, µM (titrated, usually from 46.2 µM), inactives show top-dose activity change, negative = growth inhibition, actives largely listed as inhibitors. actives 15% (n = 420,000); note: % is set by controls: 0 for no effect and ±100 for the full control effect; nearly all actives have a fitted effect of over 55% in size
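Camptothecin absent (DMSO only). Human TDP1-complemented DT40 knockout cells, 400 cells/well, 37 °C for minimum 48 hr; ATP measured via CellTiter-Glo, 30 min dark incubation, luminescence.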
DT40 TDP1 CPT – growth inhibition of DT40 Tdp1-/-;hTDP1 cells with camptothecin (screen for TDP1 inhibitors); chicken DT40 Tdp1-/-;hTDP1 cells + 20 nM CPT, ATP luminescence, 48 h; Potency, µM (doses to about 46.2 µM), for the others: top-dose activity change, negative = growth inhibition, hits mostly inhibitors; actives 12% (n = 420,000); AID 686979; note: % is set by controls: 0 for no effect and ±100 for the full control effect; nearly all actives have a fitted effect of over 55% in size
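Chicken DT40 Tdp1-/- cells stably complemented with human TDP1 were seeded at 400 cells/well in medium containing 20 nM camptothecin, exposed to pin-transferred compounds, and grown at 37 °C for at least 48 hr. Viability was read as ATP luminescence.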
ATXN2 expr inh – ATXN2 expression inhibition; HEK-293 ATXN2-luciferase reporter, luminescence, 24 h; Potency, µM (doses to about 57 µM), for the others: top-dose activity change, negative = inhibition, actives largely listed as inhibitors; actives 0.72% (n = 360,000); note: % is set by controls: 0 for no effect and ±100 for the full control effect; nearly all actives have a fitted effect of over 55% in size
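qHTS (up to 57 uM final) was run with 24 h compound exposure of reporter cells at 37 °C. Each well was multiplexed: SteadyGlo luminescence measured ATXN2-luciferase expression after a fluorogenic Gly-Phe-AFC viability readout (25 uM final).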
TGFb SMAD3 inh – blocks TGF-b signaling. HepG2 CAGA-GFP TGF-b/SMAD3 reporter, GFP fluorescence, 18 h; TGF-beta stimulated, 500 pg/mL final. Potency, µM (series often up to 46.1 µM), without a hit: top-dose activity, negative = inhibition, usual class: inhibitors. actives 1.2% (n = 410,000); note: % is set by controls: 0 for no effect and ±100 for the full control effect; nearly all actives have a fitted effect of over 65% in size
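HEPG2 CAGA-GFP, 1000 cells/well; 2 h settle, 37 C; cpd via pin tool; TGF-b 500 pg/mL final; 18 h, 37 C; GFP imaging ex488/em500-530; %Activity normalised to -TGF-b and +DMSO controls; CRC fit, curve class.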
ATXN viability – cell viability loss in ATXN counter-screen | actives 0.49% (n = 400,000) | S2 cells (HEK-293 line with an ATXN2-luciferase reporter) viability, CellTiter-Fluor protease fluorescence, 24 h | AID 651635 | Potency, µM (highest dose often 56.7 µM), actives largely listed as cytotoxic; note: nearly all actives have a fitted effect of over 40% in size
HepG2 tox-1 – HepG2 cytotoxicity, counter-screen for TGF-b inhibitors; HepG2 CAGA-GFP viability, ATP luminescence, 18 h; Potency, µM (highest dose often 46.1 µM), inactives show at the top dose activity change, negative = cytotoxicity, actives largely listed as cytotoxic; actives 0.76% (n = 410,000); AID 588856
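HepG2 CAGA-GFP cells (1000/well, DMEM with 1% FBS) received compound, then TGF-beta at 500 pg/mL final, and were incubated 18 hours at 37 degrees C. Viability was read by CellTiter-Glo luminescence. Media-only wells were set as complete cell-killing and DMSO as no toxicity.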
TGFb confirm – TGF-b pathway inhibition, cherry-pick retest. shares compounds with TGFb SMAD3 inh. HepG2 CAGA-GFP TGF-b reporter, GFP fluorescence, 18 h; cells stimulated with TGF-beta, 500 pg/mL. Potency, µM (series often up to 46.1 µM), for inactives: at the top dose activity, negative = inhibition, most hits filed as inhibitors. actives 63% (n = 1,600); note: % is set by controls: 0 for no effect and ±100 for the full control effect; nearly all actives have a fitted effect of over 65% in size
HepG2 tox-2 – HepG2 cytotoxicity, TGF-b inhibitor counterscreen. Potency, µM (doses to about 46.1 µM), for the others: top-dose activity, negative = cytotoxicity, actives largely listed as inhibitors. shares compounds with TGFb SMAD3 inh. AID 720535. HepG2 CAGA-GFP viability, ATP luminescence, 18 h; cells stimulated with TGF-beta, 500 pg/mL. actives 27% (n = 1,600); note: % is set by controls: 0 for no effect and ±100 for the full control effect; nearly all actives have a fitted effect of over 70% in size
TGFb CCL64 inh – orthogonal confirmation of TGF-b inhibitors in CCL64 cells; shares compounds with TGFb SMAD3 inh; CCL64 CAGA-GFP reporter, TGF-b stimulated, GFP fluorescence, 18 h; Potency, µM (doses to about 46.1 µM), for inactives: at the top dose activity, negative = inhibition, hits mostly inhibitors; actives 41% (n = 1,600); note: nearly all actives have a fitted effect of over 65% in size
COP TGFb inh – validation of TGF-b inhibitors in HepG2 COP promoter reporter. shares compounds with TGFb SMAD3 inh. HepG2 COP-GFP TGF-b reporter, GFP fluorescence, 18 h; cells stimulated by added recombinant TGF-beta. Potency, µM (doses to about 46.1 µM), for the others: top-dose activity, negative = inhibition, actives largely listed as inhibitors. actives 3% (n = 1,600). AID 720537; note: nearly all actives have a fitted effect of over 70% in size
Starred values were filed as active, the others as inactive; i = inactive; ? = inconclusive; nt = not tested or not shown; [ ] = dose if it differs, or a comment. Compounds with a hit are over-represented: about 17% of the library has one in this group of screens. Calls come from the whole dose curve; as a rule, active = well fitted curve in the direction sought with a large enough effect; inconclusive = small, poorly fitted or top-dose-only effect, or another doubt; inactive = no such curve, though single readings can be large; an effect the other way counts as inactive or inconclusive. Potency is the fitted concentration of half-maximal effect.

SMILES	TDP1 cell noCPT	DT40 TDP1 CPT	ATXN2 expr inh	TGFb SMAD3 inh	ATXN viability	HepG2 tox-1	TGFb confirm	HepG2 tox-2	TGFb CCL64 inh	COP TGFb inh
O=C(C1=NOC2(C1)C(=O)Nc1ccccc12)N1CCCCC1 (centres undefined)	-18.5%	-8.3%	5.5%	nt	?	nt	nt	nt	nt	nt
COc1ccc(CC(=O)NCC(c2cccs2)S(=O)(=O)c2ccc(Cl)cc2)cc1 (centres undefined)	?	?	nt	-16.2%	nt	-20.3%	nt	nt	nt	nt
Cc1ccccc1CN(CC(=O)Nc1cccc([N+](=O)[O-])c1)S(=O)(=O)c1ccc(Cl)cc1	?	?	-34.6%	11.2µM*	?	-28.4%	10.3µM*	?	2.31µM*	70.5%
CCC(C)Sc1cccc(-c2nc3cc(C)ccn3c2NCc2ccccc2)c1 (centres undefined)	?	23.1µM*	?	15.8µM*	?	-1.4%	?	?	16.4µM*	50.6%
Cc1nn(Cc2ccc([N+](=O)[O-])cc2)c(=O)n1-c1ccccc1Cl	-16.3%	1.0%	-22.9%	9.3%	i	7.3%	nt	nt	nt	nt
O=C1N=C(N2CCCCC2)SC1=C1CCCC1	-21.5%	1.6%	41.8%	-12.9%	i	-3.1%	nt	nt	nt	nt
CC1(Cc2cccc(C(F)(F)F)c2)C(=O)Nc2ccc(-c3ccc(F)c(Cl)c3)cc21 (centres undefined)	23.1µM*	?	?	10µM*	nt	10µM*	?	18.4µM*	?	38.0%
COc1ccc(N(C(=O)CNC(=O)c2ccco2)C(C(=O)NCC2CCCO2)c2ccccc2)cc1 (centres undefined)	5.0%	13.8%	-4.0%	3.7%	i	1.4%	nt	nt	nt	nt
CC(C)CN(CCCNC(=O)c1cc(-c2ccc(Br)s2)nc2ccccc12)CC(C)C	-25.9%	?	-0.9%	14.3%	i	-12.7%	nt	nt	nt	nt
Cc1cccc(Nc2c3c(nc4nncn24)CCC3)c1C	?	?	nt	?	nt	-7.5%	nt	nt	nt	nt
CC(=O)Nc1nc(C)c(-c2csc(Nc3cccc([N+](=O)[O-])c3)n2)s1	5.17µM*	8.2µM*	?	?	i	-41.4%	-2.7%	?	?	43.7%
O=C(C[n+]1ccccc1Br)c1ccc(I)cc1	?	-5.0%	nt	7.6%	nt	4.2%	nt	nt	nt	nt
CC(C)NC(=O)Nc1nnc([C@@H]2C[C@H](O)[C@@H](CO)O2)s1	-6.4%	-2.8%	12.7%	9.2%	i	1.2%	nt	nt	nt	nt
OCCCNc1c2ccccc2nc2ccccc12	9.2µM*	11.6µM*	?	4.47µM*	?	22.9%	13µM*	13µM*	?	25.5%
O=C(Nc1cccc2ccccc12)c1ccc([N+](=O)[O-])s1	10.3µM*	14.6µM*	nt	8.91µM*	i	11.2µM*	16.4µM*	25.9µM*	?	50.2%
CC1COCC(C)N1C(=O)c1cccnc1 (centres undefined)	-23.7%	-1.7%	nt	2.6%	i	3.8%	nt	nt	nt	nt
Cc1ccn2c(-c3n[nH]c(=S)n3Cc3ccccc3)c(C)nc2c1	?	-3.0%	-1.6%	0.3%	i	-9.2%	nt	nt	nt	nt
CCOC(=O)c1ccc(N(C(=O)c2ccco2)C(C(=O)NC2CCCCC2)c2ccncc2)cc1 (centres undefined)	?	-29.2%	-18.2%	16.2%	i	9.8%	nt	nt	nt	nt
S=C(Nc1ccccn1)c1ccccn1	0.92µM*	0.92µM*	5.2%	7.08µM*	i	-62.3%	-22.3%	?	?	5.9%
CN(C)S(=O)(=O)c1ccc(N2C(=O)CC2(/C=C/c2ccccc2)C(=O)NC2CCCC2)cc1 (centres undefined)	?	?	16.2%	-0.6%	i	3.7%	nt	nt	nt	nt
Cc1cc(C)c(CN2CCN(C(=O)Cn3cnc4c(OCc5ccccc5)ncnc43)CC2)c(C)c1	2.59µM*	8.2µM*	0.0%	12.6µM*	?	-22.6%	3.66µM*	?	?	39.3%
Cc1cc(C)cc(C(=O)N2CC(=O)Nc3ccccc32)c1	0.581µM*	0.92µM*	4.4%	10µM*	?	-10.9%	7.31µM*	7.0%	8.2µM*	-2.6%
O=C(N/N=C/c1ccc2c(c1)OCO2)c1cc(-c2ccccc2Cl)nc2ccccc12	-7.3%	2.4%	0.0%	?	i	-5.5%	-9.8%	-9.0%	-1.3%	-18.4%
CCOC(=O)C[C@H]1c2ccc(C(F)(F)F)cc2S(=O)(=O)N1C1CCCC1	?	?	-9.1%	-0.6%	i	-20.8%	nt	nt	nt	nt
O[C@H]1CN(CC2CCCCC2)[C@@H](c2ccc(Cl)cc2)C[C@@H]1n1cc(C2CC2)nn1	?	?	?	10µM*	nt	11.2µM*	23.1µM*	16.4µM*	23.1µM*	50.0%

From PubChem
